From the supplement of paper PMC12632987

T1: USP38, Q8NB14
T1 chain: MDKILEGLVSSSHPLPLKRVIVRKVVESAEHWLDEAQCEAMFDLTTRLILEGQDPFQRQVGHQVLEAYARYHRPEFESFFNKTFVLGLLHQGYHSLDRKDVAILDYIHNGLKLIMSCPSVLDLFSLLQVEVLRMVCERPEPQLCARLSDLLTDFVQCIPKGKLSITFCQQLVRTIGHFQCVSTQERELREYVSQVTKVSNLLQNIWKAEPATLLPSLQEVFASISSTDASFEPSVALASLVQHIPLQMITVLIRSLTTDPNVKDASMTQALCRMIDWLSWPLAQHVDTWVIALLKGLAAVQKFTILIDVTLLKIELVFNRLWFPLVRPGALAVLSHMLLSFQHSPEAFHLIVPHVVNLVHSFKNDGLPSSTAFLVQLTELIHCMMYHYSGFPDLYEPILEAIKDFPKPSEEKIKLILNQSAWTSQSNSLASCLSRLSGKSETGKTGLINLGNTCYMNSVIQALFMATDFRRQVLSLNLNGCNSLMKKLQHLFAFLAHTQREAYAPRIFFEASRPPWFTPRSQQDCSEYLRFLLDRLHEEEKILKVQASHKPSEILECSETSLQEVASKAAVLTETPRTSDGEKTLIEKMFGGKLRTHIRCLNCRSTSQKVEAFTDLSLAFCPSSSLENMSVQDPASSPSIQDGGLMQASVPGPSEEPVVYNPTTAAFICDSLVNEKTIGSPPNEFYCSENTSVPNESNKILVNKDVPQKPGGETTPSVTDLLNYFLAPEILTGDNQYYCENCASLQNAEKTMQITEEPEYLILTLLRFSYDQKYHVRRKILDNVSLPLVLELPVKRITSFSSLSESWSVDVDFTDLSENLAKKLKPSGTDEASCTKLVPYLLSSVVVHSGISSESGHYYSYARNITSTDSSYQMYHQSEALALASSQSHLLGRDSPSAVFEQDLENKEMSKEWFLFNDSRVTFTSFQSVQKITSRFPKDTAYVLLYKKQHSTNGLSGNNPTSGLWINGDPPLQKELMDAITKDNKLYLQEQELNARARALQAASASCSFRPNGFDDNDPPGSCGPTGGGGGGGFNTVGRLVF


Biological target: UCHL1, P09936
Test: median log2 fold change of GCK-ALFA target abundance (FLAG IP / Myc IP barcode read proportion) (log2 ratio); each designed protein is fused to an ALFA-tag nanobody in HEK293 cells to bring the named protein to FLAG-tagged glucokinase (GCK); Myc marks an untargeted standard; higher = target protein stabilised (more abundant)
Settings: target protein: 3xFLAG-MCP-GCK-ALFA reporter; HEK293 landing pad (RPLP)
Summary of the method: (§1)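 An ALFA-nanobody-fused binder library was recombined into HEK293 landing-pad cells and induced with 2 μg mL^−1 doxycycline. Cells were transfected with a plasmid expressing a FLAG-tagged target and a Myc-tagged standard. After 48 h, lysates underwent anti-FLAG and anti-Myc immunoprecipitation, and circular RNA barcodes were reverse transcribed, amplified and sequenced. Target abundance is the per-binder median log2 ratio of FLAG to Myc barcode read proportions. Barcodes needed ≥10^−7 proportion in both replicates, binders ≥3 barcodes per replicate, and a 10^−6 pseudocount was added; the two replicates were pooled.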

Sequence of UCHL1, P09936 (P09936 whole entry, looked up, the tested form may be a part): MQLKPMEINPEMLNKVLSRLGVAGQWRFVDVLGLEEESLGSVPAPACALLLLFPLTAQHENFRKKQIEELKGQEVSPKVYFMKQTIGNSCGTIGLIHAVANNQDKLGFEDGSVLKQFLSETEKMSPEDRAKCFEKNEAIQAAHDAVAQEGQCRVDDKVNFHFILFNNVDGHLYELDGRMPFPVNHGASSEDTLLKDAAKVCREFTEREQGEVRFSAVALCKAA

| Binder | median log2 fold change |
| --- | --- |
| uchl1_89_7588 (protein) EEERRRAARERLERVLAATRARLEALLARLGEPDPALVAALEALFAAARRALEDPATAAEALAAAEAAARRLVELAPPEVRASVRLAVGRLVNRLRGYVA | -0.164 |
| uchl1_89_7595 (protein) AAERAAAARARLRRVLAATRAELDRLVARMGERDPELLAALEAFFAAAEAALADPSTAAAALAAAEAAAKRAVELAPERYRASFRLALGRLLNALRGYVA | -0.1 |
| uchl1_89_7589 (protein) AAAREAAARARLEAVLAKTRAELERLLARLGAPDPEMVAALEALFDAARRALADPETAEAALAETEAAARRLVELAPEEVRASVRLAVGRLVIALEGYRA | 0.16 |
| uchl1_89_7596 (protein) EEERRAAARARLRRVLAATRAKLEELIARMGERDPELLAELEAFFAAAEAALEDPETAEAALAAAEEHAVRAVELAPEEYRASFRLALGRLLNALLGYVA | -0.537 |
| uchl1_89_7592 (protein) DAARLAAARARLRRVLERTRARVEAIIARLGRPDPAMVAAAEAVFAAAERAIADPARAAEWVARAEAAARELVALAPPEYRSDFRMALGRLVNALLGYAA | -0.157 |
| uchl1_89_7593 (protein) EEARLAAARAKLREVLARTRAAVEAILARLGEPRPELVALLDAIFEAAEKAIADPAKAEEYVEKAEAAAREFVELAPEEFRSDFRMALGRLINRLLGYAA | 0.0394 |
| uchl1_89_7594 (protein) EEERLAAARAYLRRVLAETRARVEAILARLGRPDPALVAAAEAIFEAAELAIEEPERAEEYVARAEEAARQLVELAPPEYRADFRMALGRLINRLRGYAA | 0.173 |
| uchl1_89_7591 (protein) EAERLERARAHLREVLARTRERVEAIIARLGEPDPALVAARERVFAAAERAIADPARAAEYVAEAEAAARELVALAPPEFRSDFRMALGRLINRLLGYAA | 0.0711 |
| uchl1_89_7590 (protein) EEAKAKAARARLERVLAATEAALRRLLARLGAPDPALVAALDALLAAARAALADPATAAAHLAAAEAAARRLVELAPPEVRASVRLATGRLVNALRGYVA | -0.00562 |

Biological target: T1, USP38, Q8NB14
Test: as above
Settings: target protein: 3xFLAG-MCP-GCK-ALFA reporter; HEK293 landing pad (RPLP)
Summary of the method: as §1

| Binder | median log2 fold change |
| --- | --- |
| usp_38_diff_out_10_51_1 (protein) SVEEAKKRIEELMKEVEEVFKTGSDGEILRKSLNALNELTEIAKEYPEVKEEVIEAMVRIVELTKPNPELYEDMTFAARFKAATVSDEVAEKVREKIAAL | 0.235 |
| usp_38_diff_out_10_51_2 (protein) SVEEAREEIEELLEEVEEVFKTGSLDEQLRAGLNALNRLREIALEYPEVEEEVIEAMVRIVELAKPNPELYEDMKFAARFKAATVNDEVAERVRERIDAL | 0.0864 |
| usp_38_diff_out_13_133_50 (protein) SMEEEEKKEALKKFEELIKEAREAIEKAKKALEEGDLDKAWEYLGKAAGLLMEARELRTRELRDDPELYKEAKKKLEEVEKELNEVIDKVVEAEEKAFLA | 0.322 |
| usp_38_diff_out_13_133_51 (protein) AAKEEALAAAQARFDALLADAQAAIDAAEAALAAGDLDAAWAAVGRAAGLLREAREHRTRELRDDPAAYAAAQARLDAVEKRLNAVIDRVAAAERARFLA | 0.142 |
| usp_38_diff_out_10_51_3 (protein) SREEEAERLLEEMEELVEKIKTSDLKTATAYFYQLINLTARLEALDPSYAERALELLKEAAKELLEKGGDKEDIIFALRFKAAATGSKVLEKAAEYVEKL | 0.18 |
| usp_38_diff_out_13_133_52 (protein) AEEEEELKRRKEEFDKLIAEARKAIKDAKAALAAGDLDAAWAAAGKAAGLLMKAREHRTEKLRDDPELYEEAKKKLDEVEKELNEVIDAIVAAERERFLA | 0.302 |
| usp_38_diff_out_11_94_49 (protein) DEEIETNLFLMRYQFSQIVDLALTIDRETAAKVLRLANEAMEILKSGGPLEEVNKKLEEIKKVFNEAAAKSKENTEKLTAEANALLEKAKEYAEKAIKLR | 0.33 |
